Source: PubChem (National Center for Advancing Translational Sciences (NCATS))
The list is not random: actives were taken first. Their share in the collection is about 10%.
HP1b chromo inh = HP1-beta chromodomain-methylated histone interaction inhibition | P83916 | AlphaScreen HP1-beta / biotin-H3K9me3 peptide binding | Potency, µM (highest dose often 114 µM), for inactives: at the top dose activity change, negative = inhibition, hits mostly inhibitors | hit rate 0.56% among 390,000 | AID 540317; further: nearly all actives have a fitted effect of over 70% in size
Target sequence (P83916 whole entry, looked up): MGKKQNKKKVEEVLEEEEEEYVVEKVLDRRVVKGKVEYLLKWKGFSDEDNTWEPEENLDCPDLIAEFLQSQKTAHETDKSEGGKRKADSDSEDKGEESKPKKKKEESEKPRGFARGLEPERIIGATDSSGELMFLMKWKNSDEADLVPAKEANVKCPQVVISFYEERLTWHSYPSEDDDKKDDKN
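AlphaScreen: HP1-beta (50 nM) preformed 30 min with biotin-H3(1-18)K9me3 peptide (50 nM) in PBS pH 7.4, 0.01% Tween-20. Compound added for 30 min at RT, then streptavidin donor/nickel chelate acceptor beads (10 ug/mL) for 30 min.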
GLS inh = glutaminase GLS (human) inhibition; O94925; GLS enzymatic activity, qHTS titration; Potency, µM (titrated, usually from 45.5 µM), without a hit: top-dose activity change, negative = inhibition, most hits filed as inhibitors; hit rate 0.21% among 410,000; AID 624170; further: on the % scale 0 is the no-effect control and ±100 the full control effect
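Glutamate formation by hKGA was monitored fluorometrically using coupled glutamate oxidase, HRP and Amplex Red. Substrate was added as 1 mM L-glutamine solution; incubation was 30 min at RT after an initial read.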
JMJD2A Tudor = blocks the human JMJD2A Tudor domain; O75164; AlphaScreen JMJD2A-Tudor / H3K4me3 peptide binding; Potency, µM (top dose mostly 114 µM), without a hit: at the highest dose activity change, negative = inhibition, hits mostly inhibitors; hit rate 4.4% among 390,000; AID 504339; further: on the % scale 0 is the no-effect control and ±100 the full control effect; nearly all actives have a fitted effect of over 50% in size
G9a inh = G9a (human) methyltransferase inhibition. Potency, µM (highest dose often 102 µM), for inactives: at the top dose activity, negative = inhibition, usual class: inhibitors. G9a H3K9 monomethylation, AlphaScreen, 2 h. hit rate 8.8% among 350,000; further: on the % scale 0 is the no-effect control and ±100 the full control effect; nearly all actives have a fitted effect of over 75% in size
Target sequence (Q96KQ7 913-1193 limits assumed): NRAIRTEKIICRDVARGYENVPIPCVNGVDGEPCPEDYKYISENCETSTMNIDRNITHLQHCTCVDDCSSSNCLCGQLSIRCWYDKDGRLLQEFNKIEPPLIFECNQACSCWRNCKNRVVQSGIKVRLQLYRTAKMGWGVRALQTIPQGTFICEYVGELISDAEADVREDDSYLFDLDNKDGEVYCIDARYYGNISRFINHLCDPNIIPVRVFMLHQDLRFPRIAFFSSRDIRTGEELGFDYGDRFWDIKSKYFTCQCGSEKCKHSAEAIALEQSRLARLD
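Methyltransferase reactions run at room temperature for 2 h (20 nM enzyme, 500 nM biotin-H3K9 peptide, 20 uM SAM) after a 15 min compound preincubation; product detected by AlphaScreen beads and anti-H3K9me1 antibody.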
L3MBTL1 block = blocks human L3MBTL1; Q9Y468; AlphaScreen L3MBTL1–H3K9me1 peptide binding; Potency, µM (titrated, usually from 57.1 µM), without a hit: top-dose activity, negative = inhibition, most hits filed as inhibitors; hit rate 0.66% among 230,000; further: on the % scale 0 is the no-effect control and ±100 the full control effect; nearly all actives have a fitted effect of over 60% in size
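Displacement of a biotinylated histone H3(1-15) peptide monomethylated at Lys9 (75 nM) from L3MBTL1 (50 nM) was measured by AlphaScreen after a 30 min room-temperature compound incubation; cefsulodin titration served as intraplate control.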
BAZ2B inh = BAZ2B (human) inhibition; Q9UIF8; AlphaScreen BAZ2B-H3K14Ac peptide displacement; Potency, µM (top dose mostly 114 µM), for inactives: top-dose activity change, negative = inhibition, actives largely listed as inhibitors; hit rate 4.4% among 360,000; AID 504333; further: on the % scale 0 is the no-effect control and ±100 the full control effect; nearly all actives have a fitted effect of over 60% in size
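AlphaScreen displacement: compounds (up to 110uM) incubated 30 min at room temperature with a preformed 50 nM BAZ2B/50 nM biotinylated H3K14Ac peptide complex in PBS pH 7.4 with Tween-20. Donor and acceptor beads at 10 ug/mL final added, 20 min light-protected before reading.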
Active calls of the source: *; ? = inconclusive; / = no result given; [ ] = remark or other dose. The call rests on the fitted dose curve; in most records, active means well fitted curve in the direction sought with a large enough effect; inconclusive means small, poorly fitted or top-dose-only effect, or another doubt; inactive means no such curve, though single readings can be large; an effect the other way counts as inactive or inconclusive. Potency means the concentration at half of the fitted maximal effect.

SMILES	HP1b chromo inh	GLS inh	JMJD2A Tudor	G9a inh	L3MBTL1 block	BAZ2B inh
Cc1ccc2oc(C(=O)Nc3ccc(S(=O)(=O)Nc4nccc(C)n4)cc3)cc(=O)c2c1	27%	4%	-16%	-30%[59 µM]	/	-3%
Cc1ccc2c(c1)c1c(n2C)-c2[nH]ncc2CC1	?	9%	?	?	-7%	45µM*
CCCc1c(C(=O)Nc2ccc(F)cc2F)cnn1-c1ccccc1	91%	-5%	5%	7%	-2%	0%
CC(=O)Oc1ccc2oc(/C=C/N(C)C)c([N+](=O)[O-])c2c1	-4%	/	?	?	/	?
O=C(OC(c1ccccc1)c1nccc2ccccc12)c1ccccc1 (stereo not given)	44%	-3%	6%	/	/	/
CCc1cccc(C)c1NC(=O)CN(C)S(=O)(=O)c1cccc2nsnc12	20%	2%	-13%	5%[59 µM]	/	/
Cc1ccc(CN2CCN(Cc3ccc4cc(F)ccc4n3)CC2CCO)o1 (stereo not given)	19%[57 µM]	5%	-8%	56µM*	-8%	-34%
COc1cc(/C=N/NC(=O)CCOc2ccccc2C)cc(Br)c1O	-1%	1%	0%[11.4 µM]	50µM*	/	-16%
COc1cccc(CNc2ccccc2O)c1OCc1ccccc1F	45µM*	0%	45µM*	35µM*	?	32µM*
CCc1cccc(NC(=O)CSC2=Nc3ccccc3N=C(c3ccc(F)cc3)C2)c1	1%[57 µM]	4%	-18%	-17%[59 µM]	/	-15%
Cc1ccc2sc(N3CCN(CCNC(=O)c4ccco4)CC3)nc2c1C	-13%	10%	?	45µM*	-2%	?
Cc1c(Cc2ccccc2)sc(NC(=O)c2ccco2)c1C(N)=O	14%	2%	-19%	5%[59 µM]	4%	8%
C(=N\N1CCN(c2ccccn2)CC1)/c1cccc2ccccc12	?	-10%	40µM*	40µM*	-28%	35µM*
CCOc1ccc(S(=O)(=O)n2nc(C)c(S(=O)(=O)N3CCCCC3)c2C)cc1	3%[57 µM]	25%	-29%	-1%[59 µM]	/	-10%
Cc1nn(C(C)C(=O)NCCc2ccco2)c(=O)c2nn(-c3ccccc3)c(C)c12 (stereo not given)	1%	0%	79µM*	33%	/	-18%
O=C1Nc2cc(Cl)ccc2Oc2cc(Oc3ccccc3)ccc21	9%	-9%	-16%	6%[59 µM]	/	-14%
Cc1ccccc1C(=O)N(Cc1ccc(N(C)C)cc1)Cc1ccco1	?	10%	45µM*	13µM*	/	35µM*
CCCCCCCCCCCCCCCC(=O)OCCC1CCN(CCCN2c3ccccc3Sc3ccc(S(=O)(=O)N(C)C)cc32)CC1	/	-2%	/	/	/	/
CCOc1ccccc1Oc1coc2cc(OCC(=O)O)ccc2c1=O	-21%	-12%	-15%	14µM*	?	-32%
Cc1ccc(NC(=O)C2CCCN(c3nnc(C)c4c(C)n(-c5ccccc5)nc34)C2)c(Cl)c1 (stereo not given)	89%	-2%	?	-9%[59 µM]	/	?
Fc1ccc(CNc2ccc(N3CCN(Cc4ccccc4)CC3)cc2)cc1	22µM*	20%	20µM*	13µM*	22µM*	10µM*
CCOc1ccc(-n2c(C)c(C(=O)OC)c3cc(O)ccc32)cc1	3%	4%	-24%	/	/	?
CC(C)OC(=O)c1cc(C(=O)OC(C)C)cc([N+](=O)[O-])c1	/	-14%[99.4 µM]	/	/	/	/
Nc1ccccc1SCC(=O)Nc1ccc(N2CCOCC2)cc1	27%	49%	-14%	45µM*	-1%	-32%
CC(C)Cn1c(-c2ccc(Br)o2)n[nH]c1=S	29%	-6%	4%	1.8µM*	-3%	-9%
COc1ccc(C)cc1NC(=O)CSc1ncc2c(n1)-c1ccc(Cl)cc1N(Cc1ccccc1)S2(=O)=O	-21%	1%	-33%	-31%[59 µM]	/	50µM*
